PubChem BioAssay (NCATS)
Values without a mark were called inactive. The source made the active and inactive calls. The rule behind the calls is not given here.

Test system: HIV-1 nucleocapsid protein NCp7 (binding to TG oligonucleotide)
Assay: HIV Nucleocapsid (AID 346);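 note: potency is for inhibitors that block NC binding and lower polarization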
Conditions: HIV-1 NC / fluorescein-TGTGTGTG probe, fluorescence polarization
Summary of the method: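 HIV-1 NC (100 nM) binding to fluorescein-labelled ssDNA TG4xF (10 nM) in Hepes pH 7.5, 250mM NaCl, 1uM ZnCl2, TCEP and 2-mercaptoethanol; compounds pin-transferred, 1 hr room temperature, fluorescence polarization read on CCD imager.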
Potency is the fitted concentration of half-maximal effect.

Which Potency does the source give for `COc1ccc2[nH]cc(CCNc3ncncc3-c3cccc(NS(C)(=O)=O)c3)c2c1` here?
The Potency was greater than 20 µM.

With `COc1cccc(-c2nc(NCCN3CCOCC3)c3ccccc3n2)c1` as the compound, how does the Potency read?
The Potency was greater than 20 µM.

For `COCCn1c(=O)c(CCc2ccccc2)nc2cnc(Oc3ccc(OC)cc3)nc21`, which Potency is on record?
Its Potency is greater than 20 µM.

Which Potency does the source give for `COCCn1c(=O)c(CCc2ccccc2)nc2cnc(Oc3cccc(Cl)c3)nc21` here?
Its Potency is greater than 20 µM.

For `CNc1ncncc1-c1ccccc1C(F)(F)F`, which Potency is on record?
The Potency was greater than 20 µM.

With `Cc1ccccc1-c1cncnc1N1CCNCC1` as the compound, how does the Potency read?
Its Potency is greater than 20 µM.

`COCC(=O)N1CCC2(CCCN(Cc3ccccc3OC)C2)CC1` was tested. Which Potency did it give?
Its Potency is greater than 20 µM.

How did the Potency turn out when `Cc1nc2cnc(Nc3ccccc3)nc2n(Cc2cccs2)c1=O` was run?
Its Potency is greater than 20 µM.

How did the Potency turn out when `O=c1c(-c2cccs2)nc2cnc(Nc3ccccc3)nc2n1C[C@H]1CCCO1` was run?
Its Potency is 4.11 µM (active).

`CN1CCN(c2ncc3ncc(=O)n(Cc4ccc(F)cc4)c3n2)CC1` was tested. Which Potency did it give?
The Potency was greater than 20 µM.

`Cc1cnc(CNc2ncncc2-c2ccc3c(c2)OCO3)cn1` was tested. Which Potency did it give?
Its Potency is greater than 20 µM.

How did the Potency turn out when `CC(C)NC(=O)N1CCC2(CC1)CCN(C(=O)c1cc(C(F)(F)F)cc(C(F)(F)F)c1)CC2` was run?
Its Potency is greater than 20 µM.

How did the Potency turn out when `CC(C)CN1CCC2(CC1)CCN(C(=O)c1cccc(F)c1)CC2` was run?
Its Potency is greater than 20 µM.

Which Potency does the source give for `CC(C)NC(=O)N1CC[C@@]2(CCCN(C(=O)c3ccncc3)C2)C1` here?
Its Potency is greater than 20 µM.

For `N#Cc1cccc(-c2ccc3ncnc(NCc4cccnc4)c3c2)c1`, which Potency is on record?
The Potency was greater than 20 µM.

For `COc1ccc(CNc2ncnc3ccc(-c4ccc(N(C)C)cc4)cc23)c(OC)c1`, which Potency is on record?
The Potency was greater than 20 µM.

How did the Potency turn out when `COc1ccc(NC(=O)N2CC3(CCN(C(=O)c4ccco4)CC3)C2)cc1` was run?
The Potency was greater than 20 µM.

For `O=C(c1ccncc1)N1CCC2(CC1)CCN(C(c1ccccc1)c1ccccc1)CC2`, which Potency is on record?
The Potency was greater than 20 µM.

Which Potency does the source give for `CC(=O)N1CCC2(CC1)CCN(C(=O)Nc1cccc(C#N)c1)CC2` here?
Its Potency is greater than 20 µM.

For `COc1ccc(-n2c(=O)c(-c3cn(C)c4ccccc34)nc3cnc(N4CCNCC4)nc32)cc1`, which Potency is on record?
The Potency was greater than 4 µM.

How did the Potency turn out when `COc1ccc(Oc2ncc3nc(C)c(=O)n(Cc4ccc(F)cc4)c3n2)cc1` was run?
The Potency was greater than 20 µM.

With `CCNc1ncc2nc(-c3cn(C)c4ccccc34)c(=O)n(-c3ccccc3)c2n1` as the compound, how does the Potency read?
The Potency was 16.4 µM.

How did the Potency turn out when `COc1ccccc1-c1cc(NCc2cnc(C)cn2)ncn1` was run?
Its Potency is greater than 20 µM.

How did the Potency turn out when `COc1ccc(C(=O)N2CCC3(CCN(CC(C)C)CC3)CC2)cc1` was run?
Its Potency is greater than 20 µM.

How did the Potency turn out when `CS(=O)(=O)Nc1cccc(-c2ccc3ncnc(NC4CCNCC4)c3c2)c1` was run?
Its Potency is greater than 20 µM.

With `O=c1c(-c2cccs2)nc2cnc(N3CCOCC3)nc2n1Cc1cccs1` as the compound, how does the Potency read?
Its Potency is greater than 4 µM.

How did the Potency turn out when `O=C(c1cc(C(F)(F)F)cc(C(F)(F)F)c1)N1CCC2(CCN(Cc3nccs3)CC2)CC1` was run?
The Potency was greater than 20 µM.

`c1ccc(CNc2ccnc(-c3ccoc3)n2)cc1` was tested. Which Potency did it give?
Its Potency is greater than 20 µM.

Which Potency does the source give for `N#Cc1cccc(-c2cncnc2-n2ccnc2)c1` here?
The Potency was greater than 20 µM.

With `COc1ccc(-c2nc3cnc(Nc4cccc(OC)c4)nc3n(C)c2=O)cc1` as the compound, how does the Potency read?
The Potency was greater than 20 µM.

Which Potency does the source give for `CC(=O)N1CCC2(CCN(Cc3ccccc3)CC2)CC1` here?
Its Potency is greater than 20 µM.

With `COc1cccc(-c2nccc(NCc3ccccc3)n2)c1` as the compound, how does the Potency read?
Its Potency is greater than 20 µM.

How did the Potency turn out when `COc1ccc(Oc2ncc3nc(-c4cc(F)cc(F)c4)c(=O)n(CCC#N)c3n2)cc1` was run?
The Potency was greater than 20 µM.

How did the Potency turn out when `COc1ccccc1CCn1c(=O)cnc2cncnc21` was run?
Its Potency is greater than 20 µM.

How did the Potency turn out when `O=C(c1cnccn1)N1CCC2(CC1)CN(Cc1ccccc1)C2` was run?
Its Potency is greater than 20 µM.

With `Clc1ccccc1-c1nc(NC2CCNCC2)c2ccccc2n1` as the compound, how does the Potency read?
Its Potency is greater than 20 µM.

For `O=C(c1csnn1)N1CCC2(CC1)CCN(c1ccccc1)CC2`, which Potency is on record?
The Potency was greater than 20 µM.

For `CN(Cc1ccco1)c1ncnc2ccc(-c3cccc(C#N)c3)cc12`, which Potency is on record?
The Potency was greater than 20 µM.

`Cn1c(=O)c(CCc2ccccc2)nc2cnc(Oc3ccccc3)nc21` was tested. Which Potency did it give?
The Potency was greater than 20 µM.

Which Potency does the source give for `O=c1c(-c2cccs2)nc2cnc(N3CCNCC3)nc2n1Cc1cccs1` here?
Its Potency is greater than 20 µM.
